Test results reported in ChEMBL document CHEMBL3988442, “University of Dundee, Small-Polar-MMV Screening Library” (2021).
For some assays here: Potency and affinity values are given separately.

Columns and labels:
Parameters in all cases: scale not given: direction of the effect not stated beside the values
[1] = target: Protein translocase subunit SecA (Escherichia coli (strain K12)) (UniProt P10408); experiment: Assay to Identify E. coli SecA ATPase Inhibitors; type: functional; settings: 30 µM
[2] = target: T1, Ubiquitin-activating enzyme e1, putative (Leishmania donovani (strain BPK282A1)) (UniProt E9BSI1); experiment: Leishmania donovani Ubiquitin Activating Enzyme (LdE1); type: functional; settings: 30 µM
T1 sequence (whole entry): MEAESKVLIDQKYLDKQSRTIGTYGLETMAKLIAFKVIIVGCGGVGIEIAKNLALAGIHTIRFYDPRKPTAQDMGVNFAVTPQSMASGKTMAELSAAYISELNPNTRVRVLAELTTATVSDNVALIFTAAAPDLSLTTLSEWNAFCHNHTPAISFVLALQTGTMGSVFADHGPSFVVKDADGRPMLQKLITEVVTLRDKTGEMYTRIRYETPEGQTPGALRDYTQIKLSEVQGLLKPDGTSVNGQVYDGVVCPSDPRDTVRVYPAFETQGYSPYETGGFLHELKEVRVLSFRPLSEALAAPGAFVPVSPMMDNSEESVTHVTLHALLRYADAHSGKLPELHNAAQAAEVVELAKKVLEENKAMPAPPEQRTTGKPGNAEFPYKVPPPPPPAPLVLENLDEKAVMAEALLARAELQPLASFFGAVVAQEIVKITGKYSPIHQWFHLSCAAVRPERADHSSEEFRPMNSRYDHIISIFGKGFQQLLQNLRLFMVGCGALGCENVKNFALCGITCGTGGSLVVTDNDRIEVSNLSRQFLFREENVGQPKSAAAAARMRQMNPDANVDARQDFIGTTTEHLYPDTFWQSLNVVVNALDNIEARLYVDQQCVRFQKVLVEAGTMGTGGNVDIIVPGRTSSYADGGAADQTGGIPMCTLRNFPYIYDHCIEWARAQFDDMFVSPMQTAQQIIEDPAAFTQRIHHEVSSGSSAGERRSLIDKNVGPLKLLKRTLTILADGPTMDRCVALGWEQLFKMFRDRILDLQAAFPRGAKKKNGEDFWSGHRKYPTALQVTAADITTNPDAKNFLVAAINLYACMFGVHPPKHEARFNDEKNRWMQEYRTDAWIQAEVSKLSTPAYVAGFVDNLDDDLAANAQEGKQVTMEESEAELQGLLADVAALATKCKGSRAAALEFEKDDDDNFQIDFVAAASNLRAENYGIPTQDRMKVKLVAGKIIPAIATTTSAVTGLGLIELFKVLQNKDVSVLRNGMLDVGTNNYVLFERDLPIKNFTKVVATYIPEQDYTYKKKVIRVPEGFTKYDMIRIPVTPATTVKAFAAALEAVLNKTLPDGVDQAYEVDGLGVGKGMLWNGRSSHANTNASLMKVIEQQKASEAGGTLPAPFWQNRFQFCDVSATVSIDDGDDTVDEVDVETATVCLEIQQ

[3] = target: Sialic acid-binding Ig-like lectin 9 (Homo sapiens) (UniProt Q9Y336); experiment: Hs-Siglec9 ALPHAscreen SOP 20170721; settings: 10 µM
Trypanosoma cruzi = experiment: Trypanosoma cruzi phosphomannomutase and mannose-1-phosphate guanylyltransferase assay; type: functional; settings: 10 µM
[4] = target: T2, Arginase-2, mitochondrial (Homo sapiens) (UniProt P78540); experiment: in vitro enzyme assay to detect the production of urea directly proportional to the activity of Arginase II; type: functional; settings: 33.3 µM; further: in the data most compounds retested in dose-response had high values
T2 sequence (whole entry): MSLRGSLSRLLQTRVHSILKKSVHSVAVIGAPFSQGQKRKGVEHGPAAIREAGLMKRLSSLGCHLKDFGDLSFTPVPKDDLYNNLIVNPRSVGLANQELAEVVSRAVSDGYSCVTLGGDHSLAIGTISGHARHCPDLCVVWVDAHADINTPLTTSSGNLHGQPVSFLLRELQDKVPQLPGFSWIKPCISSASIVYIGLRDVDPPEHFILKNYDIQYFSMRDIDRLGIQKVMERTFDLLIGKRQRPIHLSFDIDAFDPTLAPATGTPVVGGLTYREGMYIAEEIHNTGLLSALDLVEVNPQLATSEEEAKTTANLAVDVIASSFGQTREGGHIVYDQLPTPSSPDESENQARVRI

[5] = target: T3, Proteasome subunit beta (Trypanosoma cruzi) (UniProt O96673); experiment: Trypanosoma cruzi proteasome chymotrypsin-like activity (TcProtChymo) assay.; further: in the data most compounds retested in dose-response had high values; type: functional; settings: 9.37 µM
T3 sequence (whole entry): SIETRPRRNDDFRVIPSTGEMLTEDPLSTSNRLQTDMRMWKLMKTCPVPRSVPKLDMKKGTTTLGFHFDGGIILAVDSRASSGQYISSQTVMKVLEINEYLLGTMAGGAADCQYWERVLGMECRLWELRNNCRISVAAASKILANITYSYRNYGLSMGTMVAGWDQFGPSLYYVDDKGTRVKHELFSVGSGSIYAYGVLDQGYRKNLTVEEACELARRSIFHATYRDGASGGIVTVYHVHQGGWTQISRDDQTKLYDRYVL

Homo sapiens = organism: Homo sapiens; experiment: To identify inhibition of the IFN signalling (Jak-Stat) pathway via expression of an eGFP reporter gene under the control of an IFN-stimulated response element (ISRE) containing MxA promoter.; type: functional; settings: 30 µM
[6] = target: T4, Tyrosyl-tRNA synthetase, putative (Trypanosoma cruzi (strain CL Brener)) (UniProt Q4DSP6); experiment: Trypanosoma cruzi tyrosyl tRNA synthetase (TcYRS) _High Tyrosine SOP; type: functional; settings: 30 µM; further: in the data most compounds retested in dose-response had high values
T4 sequence (whole entry): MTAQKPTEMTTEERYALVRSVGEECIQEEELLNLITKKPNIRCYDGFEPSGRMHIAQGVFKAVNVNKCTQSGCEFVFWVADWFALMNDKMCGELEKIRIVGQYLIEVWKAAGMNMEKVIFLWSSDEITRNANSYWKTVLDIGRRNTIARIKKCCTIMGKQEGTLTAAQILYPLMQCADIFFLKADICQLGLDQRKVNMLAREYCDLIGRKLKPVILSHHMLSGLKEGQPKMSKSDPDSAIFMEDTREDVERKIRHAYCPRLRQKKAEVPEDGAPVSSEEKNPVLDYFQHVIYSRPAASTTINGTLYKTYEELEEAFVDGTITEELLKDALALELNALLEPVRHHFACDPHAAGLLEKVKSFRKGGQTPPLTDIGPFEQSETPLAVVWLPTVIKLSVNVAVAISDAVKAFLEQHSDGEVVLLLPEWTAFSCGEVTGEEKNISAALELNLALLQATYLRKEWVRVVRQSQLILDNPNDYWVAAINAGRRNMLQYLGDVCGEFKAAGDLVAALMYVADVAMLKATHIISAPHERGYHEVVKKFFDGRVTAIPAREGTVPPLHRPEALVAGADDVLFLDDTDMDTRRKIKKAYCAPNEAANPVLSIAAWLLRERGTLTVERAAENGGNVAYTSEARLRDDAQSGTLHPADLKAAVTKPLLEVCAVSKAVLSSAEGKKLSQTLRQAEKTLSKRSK

[7] = target: T4, Tyrosyl-tRNA synthetase, putative (Trypanosoma cruzi (strain CL Brener)); experiment: Trypanosoma cruzi tyrosyl tRNA synthetase (TcYRS) SOP; type: functional; settings: 30 µM
[8] = target: Chromo domain-containing protein 1 (Saccharomyces cerevisiae (strain ATCC 204508 / S288c) (Baker's yeast)) (UniProt P32657); experiment: ScCHD-1 Enzyme Inhibition Assay; type: functional; settings: 30 µM; further: in the data most compounds retested in dose-response had high values
Chain of Chromo domain-containing protein 1 (Saccharomyces cerevisiae (strain ATCC 204508 / S288c) (Baker's yeast)) (P32657 whole entry, the tested form may be a part): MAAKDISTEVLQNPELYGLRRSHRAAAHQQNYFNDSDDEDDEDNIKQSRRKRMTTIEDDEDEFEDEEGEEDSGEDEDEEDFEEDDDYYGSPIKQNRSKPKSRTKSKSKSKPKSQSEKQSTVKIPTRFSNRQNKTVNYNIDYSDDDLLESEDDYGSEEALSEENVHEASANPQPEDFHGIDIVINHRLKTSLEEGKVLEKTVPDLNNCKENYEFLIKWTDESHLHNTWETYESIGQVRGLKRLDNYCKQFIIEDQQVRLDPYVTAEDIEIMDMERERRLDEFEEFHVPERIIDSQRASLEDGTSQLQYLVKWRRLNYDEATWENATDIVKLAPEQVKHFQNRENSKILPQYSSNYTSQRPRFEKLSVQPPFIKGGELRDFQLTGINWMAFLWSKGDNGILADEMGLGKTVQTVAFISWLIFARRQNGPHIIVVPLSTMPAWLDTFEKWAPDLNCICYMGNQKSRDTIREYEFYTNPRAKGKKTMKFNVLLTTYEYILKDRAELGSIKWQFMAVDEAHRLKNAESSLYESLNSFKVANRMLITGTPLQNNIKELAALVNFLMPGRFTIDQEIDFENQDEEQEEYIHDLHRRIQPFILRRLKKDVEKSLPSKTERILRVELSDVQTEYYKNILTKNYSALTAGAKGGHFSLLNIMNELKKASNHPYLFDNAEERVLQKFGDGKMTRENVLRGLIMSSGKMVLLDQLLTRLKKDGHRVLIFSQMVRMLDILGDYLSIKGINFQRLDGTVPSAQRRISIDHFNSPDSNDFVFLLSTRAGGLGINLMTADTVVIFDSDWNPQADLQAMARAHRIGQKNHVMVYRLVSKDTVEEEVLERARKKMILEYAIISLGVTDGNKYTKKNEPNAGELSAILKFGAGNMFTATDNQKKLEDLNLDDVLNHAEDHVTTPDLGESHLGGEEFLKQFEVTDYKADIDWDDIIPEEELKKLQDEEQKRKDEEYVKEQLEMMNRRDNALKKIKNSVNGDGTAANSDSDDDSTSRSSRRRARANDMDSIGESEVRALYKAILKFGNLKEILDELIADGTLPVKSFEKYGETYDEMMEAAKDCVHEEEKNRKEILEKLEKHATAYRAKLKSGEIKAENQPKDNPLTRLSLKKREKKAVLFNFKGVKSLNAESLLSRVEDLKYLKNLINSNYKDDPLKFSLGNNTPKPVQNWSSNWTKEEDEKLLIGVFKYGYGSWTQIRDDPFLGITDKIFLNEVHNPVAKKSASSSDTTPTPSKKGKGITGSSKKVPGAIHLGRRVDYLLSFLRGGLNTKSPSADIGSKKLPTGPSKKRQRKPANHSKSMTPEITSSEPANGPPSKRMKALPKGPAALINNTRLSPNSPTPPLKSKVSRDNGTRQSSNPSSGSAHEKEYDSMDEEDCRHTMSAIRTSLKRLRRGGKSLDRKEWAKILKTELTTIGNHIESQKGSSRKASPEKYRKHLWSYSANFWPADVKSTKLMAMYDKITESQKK

Chain of Protein translocase subunit SecA (Escherichia coli (strain K12)) (P10408 whole entry): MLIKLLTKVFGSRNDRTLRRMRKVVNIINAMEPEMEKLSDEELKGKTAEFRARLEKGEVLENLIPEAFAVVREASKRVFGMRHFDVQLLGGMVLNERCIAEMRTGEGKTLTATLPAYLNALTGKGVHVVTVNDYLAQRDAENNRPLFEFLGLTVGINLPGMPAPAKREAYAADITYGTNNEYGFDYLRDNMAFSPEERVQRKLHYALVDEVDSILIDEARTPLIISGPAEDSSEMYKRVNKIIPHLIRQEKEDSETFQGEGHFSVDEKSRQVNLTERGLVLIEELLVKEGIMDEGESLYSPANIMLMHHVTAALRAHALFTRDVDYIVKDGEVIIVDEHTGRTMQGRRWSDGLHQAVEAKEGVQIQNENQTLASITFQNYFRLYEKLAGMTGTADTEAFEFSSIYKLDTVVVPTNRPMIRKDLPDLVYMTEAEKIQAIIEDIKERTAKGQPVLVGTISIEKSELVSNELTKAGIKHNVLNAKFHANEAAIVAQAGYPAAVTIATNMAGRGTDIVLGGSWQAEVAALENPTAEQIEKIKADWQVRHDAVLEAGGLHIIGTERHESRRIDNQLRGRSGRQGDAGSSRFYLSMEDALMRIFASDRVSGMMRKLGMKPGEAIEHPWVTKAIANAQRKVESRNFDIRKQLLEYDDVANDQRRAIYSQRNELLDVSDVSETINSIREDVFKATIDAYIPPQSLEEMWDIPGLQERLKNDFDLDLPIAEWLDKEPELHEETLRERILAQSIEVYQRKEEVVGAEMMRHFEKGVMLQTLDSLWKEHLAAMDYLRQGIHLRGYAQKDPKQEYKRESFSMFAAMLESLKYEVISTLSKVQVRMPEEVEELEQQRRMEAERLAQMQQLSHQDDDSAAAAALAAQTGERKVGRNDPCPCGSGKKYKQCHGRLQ
Chain of Sialic acid-binding Ig-like lectin 9 (Homo sapiens) (Q9Y336 whole entry): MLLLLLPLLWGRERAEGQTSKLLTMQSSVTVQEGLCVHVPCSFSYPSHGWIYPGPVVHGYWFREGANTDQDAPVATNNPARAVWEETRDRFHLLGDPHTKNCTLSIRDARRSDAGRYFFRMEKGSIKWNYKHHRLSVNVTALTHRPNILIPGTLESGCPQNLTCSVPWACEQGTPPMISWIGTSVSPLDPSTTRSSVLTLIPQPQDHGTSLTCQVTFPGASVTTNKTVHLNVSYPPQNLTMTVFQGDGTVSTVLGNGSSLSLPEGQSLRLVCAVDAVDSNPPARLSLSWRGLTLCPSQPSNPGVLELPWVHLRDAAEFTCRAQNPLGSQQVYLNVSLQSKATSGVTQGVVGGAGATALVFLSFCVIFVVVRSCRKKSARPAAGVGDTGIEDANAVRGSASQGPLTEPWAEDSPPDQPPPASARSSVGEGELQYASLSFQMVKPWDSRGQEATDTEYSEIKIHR

Compound	Percent Effect [1]	Percent Effect [2]	Percent Effect [3]	Percent Effect (Trypanosoma cruzi)	Percent Effect [4]	Percent Effect [5]	Percent Effect (Homo sapiens)	Percent Effect [6]	Percent Effect [7]	Percent Effect [8]
CCn1ncc(Br)c1CN(C)S(=O)(=O)c1ccc(C)cc1	0.567%	6.67%	-0.565%	3.35%	6.2%	15.3%	14%	4.23%	10%	-22%
Cc1nn(C)c(N2CCOCC2)c1CNC1CCc2cc(F)ccc21 (stereo not given)	-1.4%	20.8%	4.82%	-2.8%	11.7%	7.72%	0.31%	6.86%	18.8%	-4.69%
CC(C)c1nc(CC(=O)N2CCCC(n3cncn3)C2)cs1 (stereo not given)	-0.0395%	20.5%	-14.2%	4.6%	8.2%	14.2%	24%	1.44%	22.9%	-5.56%
c1nc2n(n1)CC(NCc1csc(-c3ccsc3)n1)CC2 (stereo not given)	-1.39%	7.69%	-4.25%	1.97%	9.43%	2.3%	6.22%	9.09%	20.5%	-0.275%
CS(=O)(=O)N1Cc2ccccc2C2(CCN(C(=O)c3ccno3)CC2)C1	2.76%	19.5%	-5.73%	-10.7%	5.48%	18.4%	9.88%	6.76%	7.5%	-10.6%
O=S(=O)(CCNC1CCc2ncnn2C1)c1ccccc1 (stereo not given)	-0.316%	0%	9.36%	0.746%	-1.43%	5.09%	0.944%	1.96%	4.71%	5.51%
COC(=O)C1CCN(C(=O)c2ccc(NS(C)(=O)=O)c(C)c2)CC1	-3.21%	-5.41%	-1.94%	-2.04%	-0.35%	10.3%	-0.596%	3.72%	0%	0.629%
Cc1ccc(C(=O)N2CCCS2(=O)=O)cc1Cl	-1.08%	5.33%	-1.7%	-4.62%	3.1%	3.99%	-6.01%	0.526%	0%	-6.7%
OC(COc1ccccc1)CN1CCc2c(ncn2C2CC2)C1 (stereo not given)	-6.24%	8%	5.27%	-6.02%	-1.77%	3.65%	15.6%	5.79%	7.69%	-12.1%
Cn1cc(CN2C[C@@H]3COC[C@]3(CNC(=O)c3ccsc3)C2)cn1	-3%	-1.3%	16.9%	-3.6%	-5.26%	9.27%	-6.13%	-1.58%	0%	-2.4%
CCCc1cc(C(=O)N2CCCC2c2cccnc2)[nH]n1 (stereo not given)	-2.28%	13.5%	7.33%	2.81%	4.54%	17.1%	10.1%	4.79%	14.6%	-3.7%
COCCOc1cccc(C(=O)N2CCCC(n3cccn3)C2)c1 (stereo not given)	-3.05%	2.6%	10.5%	-0.746%	-1.84%	2.28%	7.63%	0%	4.71%	3.61%
C[C@@H]1C(=O)NC[C@H]2CN(CCc3ccccc3)C[C@H]21	-0.103%	16.9%	0.474%	1.5%	2.74%	11.4%	2.51%	11.6%	20%	-8.42%
Cn1cc(CC(=O)N2CCC(Nc3cccnn3)CC2)c2ccccc21	-3.59%	18.2%	3.22%	3.73%	-7.99%	5.96%	4.59%	7.84%	32.9%	-10.9%
CC(C)n1[nH]c(=O)c2c1NC(=O)CC2c1ccc2ncccc2c1 (stereo not given)	-1.16%	5.41%	0.703%	-2.62%	-5.94%	10.6%	17.7%	4.79%	9.76%	2.28%
CCC(=O)N1CCC(Cc2nccnc2Nc2ccccn2)CC1	-5.27%	4%	-4.87%	1.58%	-1.77%	-5.91%	18.1%	-4.23%	-2.5%	-20%
COc1ccc(C(C)NC(=O)Cn2ccc(=O)n(C)c2=O)cc1OC (stereo not given)	-2.49%	7.79%	11%	-2.8%	3.48%	9.65%	17.1%	8.82%	18.8%	-4.91%
Cc1ccc(OC2(C(=O)O)CCN(C(=O)c3nc(C)oc3C)CC2)cn1	-6.7%	0%	-0.0712%	4.17%	1.05%	-1.2%	-9.04%	2.66%	4.88%	1.11%
CC(=O)N1CCc2c(nc(-c3ccccn3)nc2N(C)CC(O)CO)C1 (stereo not given)	-7.71%	8.11%	3.94%	2.62%	5.25%	3.94%	-12.5%	14.4%	21.9%	-1.31%
CC(O)CNC(=O)NCc1cccnc1OC1CCCC1 (stereo not given)	-1.77%	13.3%	-3.55%	-3.21%	7.54%	2.63%	10.2%	6.84%	2.56%	-11.2%
